Reference: PubChem BioAssay AID1159580 (chemical genetic matrix, 2015)
Screen size: about 5,500 compounds; about 2,000 (36%) were called active. Inconclusive results (about 18%) are left out. Rule as the data show it: active = normalized growth mostly below about 0.91 (no sharp cut-off); inconclusive = no clear call, values can overlap the other calls; inactive = mostly above about 0.92. The list shows a part of the results.

Assay: chemical genetic growth profiling, strain panel (AID 1159580);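 also: tested at 20 µM; growth read once vehicle control cultures reached saturation at 30 °C; 1 = growth at the plate median or of vehicle wells; lower values mean less growth of the strain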
Conditions: S. cerevisiae deletion strains, growth OD

Measured: normalized growth

Clc1ccc(C(OCCN2CCCCC2)c2ccccc2)cc1 (stereo not drawn)
inactive: locus YAL013W, strain DEP1, stronger effect = lower value 1 | locus YAL021C, strain ccr4, stronger effect = lower value 0.954 | locus YAL026C, strain drs2, stronger effect = lower value 1.02 | locus YAL030W, strain snc1, stronger effect = lower value 1.01 | locus YBL061C, strain skt5, stronger effect = lower value 1.02 | locus YBR009C, strain hhf1, stronger effect = lower value 1 | locus YBR023C, strain chs3, stronger effect = lower value 1.02 | locus YBR171W, strain sec66, stronger effect = lower value 1.02 | locus YBR229C, strain ROT2, stronger effect = lower value 0.999 | locus YBR231C, strain swc5, stronger effect = lower value 1.01 | locus YBR279W, strain paf1, stronger effect = lower value 1.02 | locus YCL011C, strain gbp2, stronger effect = lower value 1.03 | locus YCL016C, strain dcc1, stronger effect = lower value 1.03 | locus YCL029C, strain bik1, stronger effect = lower value 1.01 | locus YCL061C, strain MRC1, stronger effect = lower value 1.02 | locus YCL069W, strain vba3, stronger effect = lower value 1.02 | locus YCR088W, strain abp1, stronger effect = lower value 1.02 | locus YDL005C, strain med2, stronger effect = lower value 1.01 | locus YDL035C, strain GPR1, stronger effect = lower value 0.986 | locus YDL040C, strain nat1, stronger effect = lower value 1.02 | locus YDL074C, strain BRE1, stronger effect = lower value 0.947 | locus YDL101C, strain DUN1, stronger effect = lower value 1 | locus YDL134C, strain PPH21, stronger effect = lower value 0.995 | locus YDL185W, strain tfp1, stronger effect = lower value 1 | locus YDL192W, strain arf1, stronger effect = lower value 1.01 | locus YDR001C, strain nth1, stronger effect = lower value 1.02 | locus YDR069C, strain doa4, stronger effect = lower value 0.969 | locus YDR101C, strain arx1, stronger effect = lower value 0.982 | locus YDR150W, strain NUM1, stronger effect = lower value 1.01 | locus YDR159W, strain sac3, stronger effect = lower value 1.03 | locus YDR162C, strain NBP2, stronger effect = lower value 0.993 | locus YDR195W, strain ref2 1.07 | locus YDR297W, strain sur2, stronger effect = lower value 1.03 | locus YDR318W, strain mcm21, stronger effect = lower value 0.983 | locus YDR334W, strain swr1, stronger effect = lower value 1.03 | locus YDR335W, strain msn5, stronger effect = lower value 1.03 | locus YDR392W, strain spt3, stronger effect = lower value 1.04 | locus YDR502C, strain sam2, stronger effect = lower value 0.983 | locus YEL003W, strain gim4, stronger effect = lower value 1.01 | locus YEL037C, strain rad23, stronger effect = lower value 1.02 | locus YEL061C, strain CIN8 (second series), stronger effect = lower value 1.03 | locus YEL061C, strain CIN8, stronger effect = lower value 1.01 | locus YER015W, strain faa2, stronger effect = lower value 1.02 | locus YER016W, strain bim1, stronger effect = lower value 1.02 | locus YER110C, stronger effect = lower value 1 | locus YER111C, strain swi4, stronger effect = lower value 1.01 | locus YER155C, strain BEM2 (second series), stronger effect = lower value 1.01 | locus YER155C, strain BEM2, stronger effect = lower value 1 | locus YER167W, strain BCK2, stronger effect = lower value 0.998 | locus YFR010W, strain ubp6, stronger effect = lower value 0.986 | locus YGL078C, strain dbp3, stronger effect = lower value 0.99 | locus YGL086W, strain mad1, stronger effect = lower value 0.974 | locus YGL167C, strain pmr1, stronger effect = lower value 1.02 | locus YGL173C, strain kem1, stronger effect = lower value 1.01 | locus YGL227W, strain vid30, stronger effect = lower value 1.02 | locus YGL240W, strain doc1, stronger effect = lower value 1.02 | locus YGL248W, strain PDE1, stronger effect = lower value 0.99 | locus YGL253W, strain hxk2, stronger effect = lower value 1.02 | locus YGR078C, strain PAC10, stronger effect = lower value 0.977 | locus YGR135W, strain pre9, stronger effect = lower value 0.951 | locus YGR229C, strain SMI1, stronger effect = lower value 0.901 | locus YGR252W, strain gcn5, stronger effect = lower value 0.888 | locus YHR013C, strain ard1, stronger effect = lower value 0.895 | locus YHR027C, strain rpn1, stronger effect = lower value 1.03 | locus YHR030C, strain SLT2, stronger effect = lower value 1 | locus YHR079C, strain IRE1 (second series), stronger effect = lower value 0.994 | locus YHR094C, strain hxt1, stronger effect = lower value 0.997 | locus YHR129C, strain ARP1, stronger effect = lower value 1 | locus YHR142W, strain chs7, stronger effect = lower value 1.01 | locus YHR200W, strain rpn10, stronger effect = lower value 0.989 | locus YIL066C, strain RNR3, stronger effect = lower value 0.988 | locus YIL073C, strain SPO22, stronger effect = lower value 1.12 | locus YIL125W, strain kgd1, stronger effect = lower value 1 | locus YIR030C, strain dcg1, stronger effect = lower value 0.996 | locus YJL092W, strain hpr5, stronger effect = lower value 1.02 | locus YJL095W, strain BCK1 (second series), stronger effect = lower value 1.03 | locus YJL095W, strain BCK1, stronger effect = lower value 0.913 | locus YJL115W, strain asf1, stronger effect = lower value 1.02 | locus YJL129C, strain trk1, stronger effect = lower value 1.04 | locus YJL134W, strain LCB3, stronger effect = lower value 1 | locus YJL154C, strain vps35, stronger effect = lower value 1.01 | locus YJL164C, strain tpk1, stronger effect = lower value 1.02 | locus YJL166W, strain qcr8, stronger effect = lower value 1.01 | locus YJL168C, strain set2, stronger effect = lower value 1 | locus YJL187C, strain SWE1 (second series), stronger effect = lower value 0.983
active: locus YBR021W, strain FUR4, stronger effect = lower value 0.833 | locus YDR137W, strain rgp1, stronger effect = lower value 1.21 [resistant] | locus YDR388W, stronger effect = lower value 0.924
